From PubChem BioAssay
This is a sample that favours compounds with a hit; in the whole collection about 1.4% have one here.
GALR2 agonist = GALR2 receptor agonists, primary screen, cell-based | GALR2-expressing cells, agonist activation read-out | hit rate 0.48% among 140,000 | Galanin receptor type 2 (Homo sapiens), O43603 | activation, % (no concentration beside the values); in the data active = activation above about 5%, passing the limit was not always enough;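 also: 0% = vehicle buffer wells and 100% = reference agonist at full effect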
S1P2 blocker = human S1P2 receptor antagonists, primary screen, cell-based; cell-based S1P2 antagonist assay, inhibition at 5 uM; inhibition, % at 5 µM; hit rate 0.21% among 97,000; AID 736, 2007; in the data active = inhibition above about 45%;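 also: CRE beta-lactamase reporter cells expressing human S1P2 stimulated with S1P; 0% = agonist at EC80 alone and 100% = agonist plus reference antagonist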
Target sequence (O95136 whole entry, looked up): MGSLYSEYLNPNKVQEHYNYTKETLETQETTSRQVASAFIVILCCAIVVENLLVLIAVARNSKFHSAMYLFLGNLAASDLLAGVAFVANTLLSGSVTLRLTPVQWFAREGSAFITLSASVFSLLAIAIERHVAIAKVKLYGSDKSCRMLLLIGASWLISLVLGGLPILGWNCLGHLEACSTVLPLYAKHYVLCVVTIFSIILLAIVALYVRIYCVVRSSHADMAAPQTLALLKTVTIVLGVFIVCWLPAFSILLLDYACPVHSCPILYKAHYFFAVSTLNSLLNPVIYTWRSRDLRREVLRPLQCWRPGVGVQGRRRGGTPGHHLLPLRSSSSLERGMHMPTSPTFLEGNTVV
S1P2 agonist = S1P2 receptor agonists, primary screen, cell-based; activation, % at 4.5 µM; hit rate 0.46% among 97,000; Sphingosine 1-phosphate receptor 2 (Homo sapiens), O95136; S1P2-expressing cell line, agonist reporter read-out; in the data active = activation above about 16%;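 also: 0% = vehicle low control and 100% = maximal reference agonist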
MT1-MMP txn act = MT1-MMP promoter reporter activation – cell-based, luciferase luminescence, primary screen; AID 750, 2007; HT1080 MT1-MMP promoter luciferase reporter, overnight; active compounds read high; activation factor at 10 µM; hit rate 0.16% among 86,000;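 active = activation factor of at least 2 for MT1-MMP transcription at 10 µM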
Smad3 FoxH1 inh = Smad3/FoxH1 peptide binding inhibitors, primary screen, biochemical, TR-FRET; TR-FRET Smad3/Dy647-FoxH1 peptide binding, europium anti-His; hit rate 0.29% among 88,000; inhibition, % at 25 µM;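 active = compounds that reduce the energy-transfer binding signal between the protein and its labelled peptide by more than half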;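 also: 0% = Smad3 plus labelled peptide maximal FRET and 100% = peptide-only background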
GALR2 blocker = GALR2 antagonists in receptor-expressing cells, primary screen; hit rate 0.39% among 140,000; antagonist mode; AID 828, 2007; inhibition, % at 4 µM; Galanin receptor type 2 (Homo sapiens), O43603; in the data active = inhibition above about 27%;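 also: cells stimulated with galanin 1-16 at roughly its EC80; 0% = agonist challenge control and 100% = basal control without agonist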
Numbers without * were called inactive; / = no result given.

SMILES	GALR2 agonist	S1P2 blocker	S1P2 agonist	MT1-MMP txn act	Smad3 FoxH1 inh	GALR2 blocker
Nc1c(C(=O)NCc2ccc3c(c2)OCO3)c2nc3ccccc3nc2n1CCCN1CCOCC1	32*	-38	41*	0.6	19	-15
COc1cc(/C=N/NC(=O)c2cc(-c3cccn3C)n[nH]2)cc(OC)c1OC	-1	9	8	/	/	3
CC(C)=C[C@H]1[C@H](COC(=O)c2ccccc2Cl)C1(C)C	/	/	/	/	-3	/
COc1ccc(OC)c(NC(=O)CN(c2ccc(C)cc2)S(=O)(=O)c2c(C)noc2C)c1	6.9*	-1	-7	1.3	-4	-10
O=S(=O)(O)c1ccc2c(N=Nc3cccc4ccccc34)c(O)c(S(=O)(=O)O)cc2c1	/	/	/	/	31	/
Cc1ccc2[nH]c3c(N4CCN(Cc5ccc6c(c5)OCO6)CC4)ncnc3c2c1	-1	69*	-6	1.1	5	-9
COc1cccc(CNC(=O)CN(c2cc(C)cc(C)c2)S(=O)(=O)c2c(C)noc2C)c1	-1	14	109*	1.1	-3	7
CCSc1nc(O)c(C2OC(=O)c3c2ccc(OC)c3OC)c(=O)n1CC (centres undefined)	-1	-3	-6	1.1	84*	8
CC(C)(N=NC(C)(C)C1=NCCN1)C1=NCCN1	/	/	/	/	22	/
CC(C)(C)c1ccc(OC(=O)Nc2ccc(O)c(C(=O)O)c2)cc1	/	/	/	/	65*	/
CCOC(=O)Nc1ccc2c(c1)N(C(=O)CCN1CCOCC1)c1ccccc1S2=O (centres undefined)	-2	29	-10	1	9	41*
Cc1cccc(OCCSCc2nc3ccccc3[nH]2)c1	-2	8	-7	/	/	2
O=C(N/N=C/c1cccc(O)c1)c1ccncc1	/	/	/	/	-1	/
Nc1c(C(=O)NCCN2CCOCC2)c2nc3ccccc3nc2n1CCc1ccccc1F	5.3*	-38	45*	1	1	-19
O=C(Nc1ccc(N2CCOCC2)c(Cl)c1)c1cc2ccccc2o1	-1	-9	-5	2.1*	-6	12
CCCSc1ccc(-c2nn(-c3ccccc3)cc2/C=C(/C#N)C(=O)N2CCOCC2)cc1	-1	/	/	/	/	8
Cc1cc(C)c(Nc2cc(S(=O)(=O)O)c(N)c3c2C(=O)c2ccccc2C3=O)c(C)c1	1	/	/	/	/	-5
O=C(O)CCNc1ncnc2nc[nH]c12	/	/	/	/	8	/
CCCCc1ccc(-c2ccc(Br)cc2)nc1	-1	-5	-3	2*	9	5
COc1ccc(C2CC(c3cccs3)=Nc3ccccc3S2)cc1 (centres undefined)	-1	-4	-2	2.1*	3	8
O=C(O)c1ccccc1C(=O)Nc1cc2c(cc1Br)-c1ccccc1C2=O	/	/	/	/	101*	/
Cc1ccc2c(c1)[nH]c1c(N3CCN(Cc4ccccc4)CC3)ncnc12	-2	70*	-10	1.1	-1	23
CC(CSc1nc2ccccc2s1)Cn1c(N2CCCC2)nc2c1c(=O)[nH]c(=O)n2C (centres undefined)	0	-22	30*	1.1	/	3
CCCCNC(=S)NNC(=O)C12CC3CC(CC(C3)C1)C2	-1	-4	-1	1	3	-3
CC(=O)Nc1ccc(-c2nnc(SCC(=O)c3ccc4c(c3)Cc3ccccc3-4)n2C)cc1	4.9*	-9	-4	/	/	-31
SMILES	GALR2 agonist	S1P2 blocker	S1P2 agonist	MT1-MMP txn act	Smad3 FoxH1 inh	GALR2 blocker
Nc1cc(C(=O)O)[nH]c(=O)n1	/	/	/	/	-1	/
Cc1ccc(C)c(C(=O)Cn2ncc(Cl)c(Cl)c2=O)c1	-2	20	-9	0.8	-28	20
Cc1ccc2[nH]c3c(N4CCN(Cc5ccccc5)CC4)ncnc3c2c1	0	59*	-9	1	-4	14
CCCCOc1ccccc1C1C(C(=O)OC)=CN(CC)C=C1C(=O)OC	16*	-47	24*	1.1	3	-7
O=C1[C@@H]2[C@H](C(=O)N1CN1CCSCC1)[C@H]1[C@@H]3C=C[C@@H]([C@@H]4C(=O)N(CN5CCSCC5)C(=O)[C@@H]34)[C@@H]21	/	/	/	/	-3	/
Brc1ccc2[nH]c3nc(SCCN4CCOCC4)nnc3c2c1	0	-23	16*	0.9	11	5
CSc1sc2ccccc2[n+]1CCCS(=O)(=O)[O-]	-2	3	26*	/	/	-10
CCCCCCNc1cc2n(c(=O)n1)CCc1cc(OC)c(OC)cc1-2	-1	-48	30*	1.2	2	-10
COc1cc(C(=O)Nc2sc3c(c2C(=O)NCc2ccco2)CCCC3)cc(OC)c1OC	0	-21	23*	1.3	4	-7
Cc1ccc(Nc2nc(-c3c(C)nc4ncccn34)cs2)cc1	-2	11	-9	/	/	19
O=C1c2ccccc2-c2ccc(N=[N+]([O-])c3ccc4c(c3)C(=O)c3ccccc3-4)cc21	/	/	/	/	3	/
O=C(SCc1cccc2ccccc12)c1ccc(Cl)cc1	/	/	/	/	-7	/
O=C1C2=C(Nc3cc([N+](=O)[O-])ccc3N2)O[C@H]1c1ccc([C@H]2OC3=C(Nc4ccc([N+](=O)[O-])cc4N3)C2=O)cc1	/	/	/	/	26	/
CN1/C(=C\C(=O)c2ccco2)C(C)(C)c2ccccc21	4	16	18*	1	-1	6
COc1ccc(OC)c(C(=O)CSc2nc3cccnc3n2C)c1	-3	-15	32*	1.1	-2	8
Nc1nc(-c2cccnc2)cc(-c2cc(-c3cccnc3)nc(N)n2)n1	/	/	/	/	1	/
CCOC(=O)c1nn(-c2ccccc2)c(C#N)c1NC(=O)c1nn(CC)cc1Br	-2	-22	24*	1.1	-15	1
CC(C)[C@]1(Cl)CC[C@H]2[C@]3(C)CCC[C@@](C)(C(=O)O)[C@H]3C[C@@H](Cl)[C@]2(Cl)[C@H]1Cl	/	/	/	/	37	/
Cc1ccc(S(=O)(=O)Nc2c(C)[nH]c(=O)[nH]c2=O)cc1C	5.9*	/	/	/	/	6
CCOc1ccc(NC(=O)CCN2CCN(S(=O)(=O)c3ccc(Cl)cc3)CC2)cc1	269*	-1	-6	/	13	-10
Cn1cnc([N+](=O)[O-])c1[Se]c1nc(N)nc2c1ncn2[C@H]1O[C@@H](CO)[C@H](O)[C@H]1O	/	/	/	/	75*	/
NCC(=O)NC1(C(=O)O)CCCC1	/	/	/	/	7	/
CCN(CC)C[C@@H](O)c1ccc2ccc3ccccc3c2c1	/	/	/	/	-11	/
C[C@H](CC(=O)O)C(C(=O)O)C(=O)O	/	/	/	/	-3	/
O=C(C1=NN(c2ccccc2)C2C(=O)N(c3ccccc3)C(=O)C12)c1ccccc1 (centres undefined)	-2	/	/	/	/	19
